TIM10 inh = growth inhibitors of TIM10 yeast strain. S. cerevisiae TIM10 strain growth, BacTiter-Glo luminescence, 24 h. inhibition, % at 10 µM. actives 1.4% (n = 330,000);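 active means inhibition of 40% or more at the single tested concentration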;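 further: wild-type TIM10 isogenic control strain grown at permissive 25 °C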
NALP3 yeast inh = blocks the NALP3 inflammasome reconstituted in yeast; inhibition, % at 10 µM; AID 2825; actives 0.39% (n = 330,000); Yeast reconstituted NLRP3/ASC/caspase-1, beta-gal luminescence, 24 h;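 active means inhibition of 50% or more; inactive means inhibition below 50%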;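 further: plate controls were induced DMSO wells for no effect and uninduced yeast grown without galactose for full effect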
tim10-1 inh = growth inhibitors of tim10-1 mutant yeast; actives 2.2% (n = 330,000); inhibition, % at 20 µM; S. cerevisiae tim10-1 ts strain growth, BacTiter-Glo, 24 h;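 active means inhibition of at least 40%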;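 further: mutant grown at 25 °C; 0% = DMSO wells with yeast and 100% = wells holding no yeast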
PfHsp90 set2 = reduces growth (ATP signal) of yeast expressing P. falciparum Hsp90 | S. cerevisiae expressing PfHsp90, BacTiter-Glo ATP, 48 h; yeast lacking PDR1 and PDR3 efflux regulators | inhibition, % at 9.4 µM | actives 0.32% (n = 310,000) | AID 504621;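 active means every replicate shows inhibition above about 80%, whatever the replicate mean, limit read from the data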;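 further: 0% = DMSO neutral controls and 100% = 20 µM radicicol positive controls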
tim23-1 inh = growth inhibitors of tim23-1 mutant yeast | S. cerevisiae tim23-1 growth, BacTiter-Glo luminescence, 24 h | inhibition, % at 20 µM | actives 1.3% (n = 330,000) | AID 463212;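 active means growth inhibition of the mutant yeast at or above 50%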;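 further: temperature-sensitive mutant grown at 25 °C; plate controls were DMSO-treated mutant yeast for no effect and medium wells lacking yeast for full effect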
tim10-1 confirm = confirmation of tim10-1 mutant yeast growth inhibitors; S. cerevisiae tim10-1 ts strain growth, BacTiter-Glo, 24 h; shares compounds with tim10-1 inh; AID 463213; inhibition, % at 20 µM; actives 56% (n = 7,400);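 active means inhibition of yeast growth at or above a set limit in either of two repeat tests at 20 µM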;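 further: tim10-1 mutant grown at permissive 25 °C to find synthetic lethal compounds; 0% = DMSO yeast wells and 100% = medium wells without yeast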
Active calls of the source: *; · = no result given. A selection: hits, their analogues and other compounds. The true share with any hit is near 3.7%.

SMILES | TIM10 inh | NALP3 yeast inh | tim10-1 inh | PfHsp90 set2 | tim23-1 inh | tim10-1 confirm
CCn1c(/C=C/c2ccccc2)nc2ccccc2c1=O | 9 | 25 | 7 | -2 | -10 | ·
COCCN(Cc1ccccc1)C(=S)Nc1ccc(OC(F)F)cc1 | 23 | 23 | 43* | 12 | 30 | 26
Nc1ncc2c(n1)-c1ccccc1CC2 | 6 | 18 | 15 | 11 | -2 | ·
Cn1cnnc1SCC(=O)Nc1ccc(OC(F)F)cc1 | -3 | 33 | -3 | 2 | 6 | ·
Cc1sc2nc(SCC(=O)NCc3ccco3)n(C)c(=O)c2c1C | 9 | 3 | 20 | -7 | 24 | ·
Cc1noc(C)c1CSc1nc2[nH]ncc2c(=O)n1-c1ccccc1 | -6 | 17 | 14 | -4 | 10 | ·
COc1ccc(/C=N/NC(=O)c2ccoc2C)cc1CN1CCN(c2ccc(F)cc2)CC1 | -10 | 3 | 20 | -10 | 19 | ·
CCOC(=O)C1=C(C)NC(C)=C(C(=O)OC)C1c1cccc([N+](=O)[O-])c1 (centres undefined) | 12 | -5 | 16 | 11 | 23 | ·
CCCOc1ccc(C(=O)N2CCN(c3ccc(N)cc3Cl)CC2)cc1 | 33 | -1 | 48* | 21 | 42 | 35*
COc1cccc(-c2nnc(SCN3C(=O)c4ccccc4C3=O)n2C)c1 | 35 | 7 | 42* | 13 | 32 | 33*
Cc1ccc(-c2cc(C(=O)Nc3ccccc3C)c3ccccc3n2)o1 | 9 | -8 | 49* | · | 14 | 26
CCC1CCCCN1C(=O)c1ccc([N+](=O)[O-])o1 (centres undefined) | 38 | 28 | 54* | 30 | 44 | 35*
Fc1ccc(Nc2ncnc3sc4c(c23)CCC4)cc1 | 21 | 42 | 43* | 17 | 47 | 28
O=C(CCC1CCCCC1)Nc1cccnc1 | 27 | 16 | 23 | -5 | 15 | ·
COCCn1c(C)cc(C(=O)COC(=O)c2ccc(Cl)c(S(N)(=O)=O)c2)c1C | -2 | 4 | 11 | · | 2 | ·
O=C(Nc1nncs1)c1cccc(S(=O)(=O)N2CCc3ccccc32)c1 | -9 | 7 | 2 | -19 | 10 | ·
CC(=O)Nc1ccc(S(=O)(=O)N2CCN(S(=O)(=O)c3ccccc3)CC2)cc1 | 5 | 14 | 1 | -8 | 5 | ·
O=C(COC(=O)c1ccc(F)cc1)NC1CC1 | -9 | 19 | 17 | 0 | 1 | ·
O=c1c2ccccc2nc(SCc2cn3ccsc3n2)n1-c1ccc(F)cc1 | 18 | 4 | 43* | -3 | 32 | 19
CCCc1cc(=O)oc2c(C)c(OCC(=O)Nc3ccc(CN4CCOCC4)cc3)ccc12 | 39 | 17 | 40* | -7 | 11 | 33*
CCCC(c1nnnn1Cc1cccs1)N1CCN(c2ccc(OC)cc2)CC1 (centres undefined) | 31 | -39 | 43* | -16 | 24 | 16
COc1ccc(NC2CCCN(C(=O)C3=NN(C)C(=O)CC3)C2)cc1OC (centres undefined) | 5 | -1 | 23 | 23 | 14 | ·
CN(C)c1ccc(NC(=S)NC23CC4CC(CC(C4)C2)C3)cc1 | -2 | 30 | 11 | 4 | 9 | ·
C=CCNC(=S)NNc1nc2c(c(=O)[nH]1)C1(CCCCC1)Cc1ccccc1-2 | 39 | 5 | 52* | -12 | 31 | 42*
CCOC(=O)[C@H]1[C@H]2COc3ccccc3[C@@H]2N2C(=O)CNC(=O)[C@@]12C | -4 | -7 | -3 | · | 0 | ·
N#Cc1ccccc1Cn1c(=O)n(C2CCCC2)c(=O)c2ccccc21 | 24 | 0 | 46* | -8 | 41 | 38*
COc1cccc(OC)c1-c1nn2c(-c3ccco3)nnc2s1 | 20 | -6 | 45* | 10 | 22 | 31*
Cc1ccc(S(=O)(=O)N2CCC[C@H]2C(=O)OC(C)C(=O)Nc2ncc(Cl)cc2Cl)cc1 (some centres undefined) | 14 | 2 | 41* | 3 | 6 | 22
Cc1ccc2c(c1)CCCN2C(=O)c1cc2ccccc2oc1=O | 24 | 11 | 43* | 9 | 49 | 44*
O=C(C1CCN(S(=O)(=O)c2cccc3nsnc23)CC1)N1CCCCC1 | -3 | 0 | 13 | 5 | 10 | ·
